According to the supplement of paper PMC6555819:

test system: FXR:RXRa (NR concentration 270 nM, RXRa partner concentration 90 nM); assay: PBM binding z-score (relative to random genomic background probes); higher = stronger binding; sequences stand for … in GC…GCGATTGACAGCGTAGAATGAAGG
Method in brief: (§1)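 Probes were double-stranded and carried 34-nt variable regions with direct-repeat seeds, single-nucleotide variants, half-site ablations and random human genomic background sequences, printed on custom Agilent 4×180K protein-binding microarrays. Arrays were incubated 1 h with ligand-free nuclear receptor dimers in PBS pH 7.4, 2% milk, 0.02% Triton X-100, 1 mM DTT, 0.2 mg/mL BSA and 0.4 mg/ml salmon testes DNA. Antibodies against each partner (one per run) detected binding, and scanned fluorescence was regression-normalized. Binding z-scores use the random background probes as reference.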

Sequence	PBM binding z-score
CTAACTAGGTCACGAAAGGTCAAAGTCGAATGAC	7.37
CCTGCTAGGACAATGGTCAGCTAAAGCAGCTCGC	-0.67
CAAACTAGGTCAAAGGTCAAGGTCGAGCCAACCA	8.28
GATACAGGGTCAAGGCCAGAATACGCGTATTGAT	6.98
CGAACTAGGTCAGAGCAGGACAGTGAAGGATGAT	1.33
CAAACTAGGTCAAAGGTCAAAGACGAGCCAACCA	8.68
ATCTCTAGGTGAAAGTTCAGTGAATCCCGAGGAT	1.41
CAAACTAGGTCACAGAGGTCAAAGTTCGTGCGTA	7.37
CCTTACGGGTCTAGGTTATAGCACGGGTGGTACG	-0.122
TCTTGTAGATCAAAGGTCAAGAAAGCCGAAGCCT	4.71
ATATGTAGGTCAGGGTCATTCAGAAAGTAGGGAA	5.82
AGTCAAAGTTCATCTGGGTAACGTAAGATATGCT	6.32
TTACCAAGGTAAAAGGTCGTTGATGCACGCCTTG	2.52
ACTAGAAGGCCAAGGGTCACTCAAGATTAGTCCG	3.27
GATACAGGGTCAGCTAGAGGTCAGAGTATGGAAA	6
TCATATAGGTAATAAAGGTGAAAGTCGGCATCTA	1.82
TCTTGTAGATCAAAGCTTAAGAAAGCCGAAGCCT	-0.314

test system: LXRa:RXRa (NR concentration 270 nM, RXRa partner concentration 90 nM); assay: as above
Method in brief: as §1

Sequence	PBM binding z-score
ATCTCTAGGTAAATGTTCAGTGAATCCCGAGGAT	-0.125
AGTCAAAGTTCAGGACGAGGTAAAGTAAAGCACG	3.89
CCTACTGGGCCAAAGGTCATAGATTCCAATGCTC	4.61
AGTAAAAGTTCACTAGGTAACGTAAGATTCAGCT	4.44
GCTTCCGGGTCAAAGGTTATAGCATGAATAGAAT	5.48
CAAACTAGGTCACGAAAGGTCAAAATCGAATGAC	8.11
CGAACTAGGTCAAAGGACACTGAAAGGCGACGTA	2.6
GGAACGGGGGCATTCGAGTTGATAGCATGGCGAT	4.03
ACTAGGAGGACAAAGGTCAGAGCTACGCCAGTGA	4.18
TATACTGGGTCAAAGGCCAGAGTACGAATGTCGA	3.73
CAAACTAGGTCAAGGTCAAATTCGGTTTGTGCCA	5.69
AGTCAAAGTTCACTAGGCAACGTAAGATTCAGCT	5.12
CGTCCAAGGTCAATGTTAGGTCAGTGAAAGCATT	5.88
CGTCCAAGGTCAGAGAGGTCAGTGTATGCCGAGT	5.1
ACTAGCAGGCCAAAGGTCACTCAAGATTAGTCCG	4.93
GATACAGGGTGAGCTAGAGGCCAGAGTATGGAAA	-0.464
CAAACTAGGTCAAAGGTCAACGTCGAGCCAACCA	7.18
CGGACTGGGGCAAAGGTTACCATACTCAGTACGA	1.67
GCATACGGGTCAAAGGTTATAGCATGAATAGAAT	5.85
ACTAGCAGGTCAAGGGTCACTCAAGATTAGTCCG	5.73

Sequence	PBM binding z-score
CAAACTAGGTCACGAGGTCAAAGTCCGCTTCCCG	6
TCATATAGGTTAAGGTGAAAGTCGAACGATATGA	1.59
CTAACTAGGTCACGAAAGGTCAAAGTCGAATGAC	8.22
CCTGCTAGGACAATGGTCAGCTAAAGCAGCTCGC	-0.803
CAAACTAGGTCAAAGGTCAAGGTCGAGCCAACCA	7.09
GATACAGGGTCAAGGCCAGAATACGCGTATTGAT	4.25
CGAACTAGGTCAGAGCAGGACAGTGAAGGATGAT	0.722
CAAACTAGGTCAAAGGTCAAAGACGAGCCAACCA	7.43
ATCTCTAGGTGAAAGTTCAGTGAATCCCGAGGAT	1.98
CAAACTAGGTCACAGAGGTCAAAGTTCGTGCGTA	6.84
CCTTACGGGTCTAGGTTATAGCACGGGTGGTACG	-0.0116
TCTTGTAGATCAAAGGTCAAGAAAGCCGAAGCCT	5.21
ATATGTAGGTCAGGGTCATTCAGAAAGTAGGGAA	4.89
AGTCAAAGTTCATCTGGGTAACGTAAGATATGCT	6.01
TTACCAAGGTAAAAGGTCGTTGATGCACGCCTTG	2.49
ACTAGAAGGCCAAGGGTCACTCAAGATTAGTCCG	3.28
GATACAGGGTCAGCTAGAGGTCAGAGTATGGAAA	5.81
TCATATAGGTAATAAAGGTGAAAGTCGGCATCTA	2.15
TCTTGTAGATCAAAGCTTAAGAAAGCCGAAGCCT	0.0464

test system: LXRa homodimer (NR concentration 270 nM); assay: as above
Method in brief: as §1

Sequence	PBM binding z-score
ATCTCTAGGTAAATGTTCAGTGAATCCCGAGGAT	-0.0436
AGTCAAAGTTCAGGACGAGGTAAAGTAAAGCACG	1.34
CCTACTGGGCCAAAGGTCATAGATTCCAATGCTC	3.46
AGTAAAAGTTCACTAGGTAACGTAAGATTCAGCT	3.1
GCTTCCGGGTCAAAGGTTATAGCATGAATAGAAT	0.542
CAAACTAGGTCACGAAAGGTCAAAATCGAATGAC	7.47
CGAACTAGGTCAAAGGACACTGAAAGGCGACGTA	0.187
GGAACGGGGGCATTCGAGTTGATAGCATGGCGAT	0.603
ACTAGGAGGACAAAGGTCAGAGCTACGCCAGTGA	1.5
TATACTGGGTCAAAGGCCAGAGTACGAATGTCGA	1.34
CAAACTAGGTCAAGGTCAAATTCGGTTTGTGCCA	5.04
AGTCAAAGTTCACTAGGCAACGTAAGATTCAGCT	2.72
CGTCCAAGGTCAATGTTAGGTCAGTGAAAGCATT	2.85
CGTCCAAGGTCAGAGAGGTCAGTGTATGCCGAGT	3.33
ACTAGCAGGCCAAAGGTCACTCAAGATTAGTCCG	2.36
GATACAGGGTGAGCTAGAGGCCAGAGTATGGAAA	-0.638
CAAACTAGGTCAAAGGTCAACGTCGAGCCAACCA	5.23
CGGACTGGGGCAAAGGTTACCATACTCAGTACGA	-0.108
GCATACGGGTCAAAGGTTATAGCATGAATAGAAT	0.463
ACTAGCAGGTCAAGGGTCACTCAAGATTAGTCCG	2.16

Sequence	PBM binding z-score
CAAACTAGGTCACGAGGTCAAAGTCCGCTTCCCG	5.08
TCATATAGGTTAAGGTGAAAGTCGAACGATATGA	0.00535
CTAACTAGGTCACGAAAGGTCAAAGTCGAATGAC	7.7
CCTGCTAGGACAATGGTCAGCTAAAGCAGCTCGC	-0.499
CAAACTAGGTCAAAGGTCAAGGTCGAGCCAACCA	5.12
GATACAGGGTCAAGGCCAGAATACGCGTATTGAT	0.231
CGAACTAGGTCAGAGCAGGACAGTGAAGGATGAT	-0.112
CAAACTAGGTCAAAGGTCAAAGACGAGCCAACCA	5.15
ATCTCTAGGTGAAAGTTCAGTGAATCCCGAGGAT	1.24
CAAACTAGGTCACAGAGGTCAAAGTTCGTGCGTA	7.98
CCTTACGGGTCTAGGTTATAGCACGGGTGGTACG	0.0619
TCTTGTAGATCAAAGGTCAAGAAAGCCGAAGCCT	2.41
ATATGTAGGTCAGGGTCATTCAGAAAGTAGGGAA	1.68
AGTCAAAGTTCATCTGGGTAACGTAAGATATGCT	5.7
TTACCAAGGTAAAAGGTCGTTGATGCACGCCTTG	0.274
ACTAGAAGGCCAAGGGTCACTCAAGATTAGTCCG	0.426
GATACAGGGTCAGCTAGAGGTCAGAGTATGGAAA	3.45
TCATATAGGTAATAAAGGTGAAAGTCGGCATCTA	0.741
TCTTGTAGATCAAAGCTTAAGAAAGCCGAAGCCT	-0.571
